Results taken from ChEMBL document CHEMBL1157539, “Thousands of chemical starting points for antimalarial lead identification” (Nature, 2010).

Key:
Format in all cases: functional
Plasmodium falciparum [1] = assay: GSK_TCMDC: Inhibition of Plasmodium falciparum 3D7 in whole red blood cells, using parasite LDH activity as an index of growth. Test compounds present at 2uM
Plasmodium falciparum [2] = assay: GSK_TCMDC: Inhibition of Plasmodium falciparum Dd2 in whole red blood cells, using parasite LDH activity as an index of growth. Test compounds present at 2uM
HepG2 = assay: GSK_TCMDC: Percent inhibition of human HepG2 cell line. Test compounds present at 10uM.

For `COc1ccc(-c2ccc([N+](=O)[O-])cc2C(=O)NCC(C)Oc2ccc(C(F)(F)F)cc2)cc1` (centres undefined), the Inhibition (Plasmodium falciparum [1]) was 100%, the Inhibition (Plasmodium falciparum [2]) was 81% and the Inhibition (HepG2) was 6%.
`COc1ccc2c(NN=Cc3ccncc3)ccnc2c1` showed an Inhibition (Plasmodium falciparum [1]) of 95%, an Inhibition (Plasmodium falciparum [2]) of 6% and an Inhibition (HepG2) of 0%.
In the case of `COc1ccc(-c2ccc(NC(=O)c3ccc(C#N)cc3)cc2)cc1CN1CCCC1.O=C(O)C(F)(F)F`, the Inhibition (Plasmodium falciparum [1]) is reported as 95%, the Inhibition (Plasmodium falciparum [2]) is reported as 51% and the Inhibition (HepG2) is reported as 40%.
With `COCCCNC(=O)[C@H]1CNCCN1C(=O)c1ccccc1.O=C(O)C(F)(F)F` the Inhibition (Plasmodium falciparum [1]) was 97%, the Inhibition (Plasmodium falciparum [2]) was 95% and the Inhibition (HepG2) was 53%.
`O=C(Nc1cccc(-c2ccc(-c3nc4cc(C(F)(F)F)ccc4[nH]3)cc2)c1)Nc1ccc(Cl)c(Cl)c1` gave an Inhibition (Plasmodium falciparum [1]) of 100%, an Inhibition (Plasmodium falciparum [2]) of 51% and an Inhibition (HepG2) of 93%.
In the case of `Nc1ccc(-c2ccc(NC(=O)Nc3cc(C(F)(F)F)ccc3F)cc2)cn1`, the Inhibition (Plasmodium falciparum [1]) is reported as 99%, the Inhibition (Plasmodium falciparum [2]) is reported as 39% and the Inhibition (HepG2) is reported as 0%.
For `NC1CCN(Cc2cccc(-c3ccc(-c4nc5ccccc5[nH]4)cc3)c2)C1.O=C(O)C(F)(F)F` (centres undefined), the Inhibition (Plasmodium falciparum [1]) was 100%, the Inhibition (Plasmodium falciparum [2]) was 58% and the Inhibition (HepG2) was 24%.
`Cc1ccc(Nc2nc(C)cc(NC3CCN(C)CC3)n2)cc1` was tested, and the Inhibition (Plasmodium falciparum [1]) was 100%, the Inhibition (Plasmodium falciparum [2]) was 21% and the Inhibition (HepG2) was 14%.
Work on `Cn1ccnc1Sc1ncccc1[N+](=O)[O-]` yielded an Inhibition (Plasmodium falciparum [1]) of 96%, an Inhibition (Plasmodium falciparum [2]) of 2% and an Inhibition (HepG2) of 0%.
With `CN(C)c1ccc(-c2csc(C(=O)NC3CCCCN(CCC(C)(C)C)C3)c2)cc1.O=C(O)C(F)(F)F` (centres undefined) the Inhibition (Plasmodium falciparum [1]) was 91%, the Inhibition (Plasmodium falciparum [2]) was 68% and the Inhibition (HepG2) was 10%.
Compound `Fc1ccc(CN2CCN(c3ncnc4cc(-c5ccccc5)sc34)CC2)cc1` has an Inhibition (Plasmodium falciparum [1]) of 82%, an Inhibition (Plasmodium falciparum [2]) of 82% and an Inhibition (HepG2) of 7%.
`Cc1cc(=NN=Cc2ccc(F)cc2)c2cc(F)ccc2[nH]1` was tested, and the Inhibition (Plasmodium falciparum [1]) was 100%, the Inhibition (Plasmodium falciparum [2]) was 61% and the Inhibition (HepG2) was 6%.
Compound `CCN1CCN(c2cc(C)c3cc(NC(=O)c4ccc([N+](=O)[O-])c(C)c4)ccc3n2)CC1` has an Inhibition (Plasmodium falciparum [1]) of 92%, an Inhibition (Plasmodium falciparum [2]) of 39% and an Inhibition (HepG2) of 8%.
`CSc1ccc(C=CC(=O)NC(=O)c2ccccc2O)cc1` gave an Inhibition (Plasmodium falciparum [1]) of 97%, an Inhibition (Plasmodium falciparum [2]) of 96% and an Inhibition (HepG2) of 2%.
For `COc1ccc2nccc([C@@H](O)CN3CCC(NC(=O)c4[nH]c5ccccc5c4-c4ccccc4)CC3)c2c1`, the Inhibition (Plasmodium falciparum [1]) was 96%, the Inhibition (Plasmodium falciparum [2]) was 68% and the Inhibition (HepG2) was 18%.
`Cc1sc2cc(Cl)cc(Cl)c2c1S(=O)(=O)Nc1ccc2nccc(N3CCNCC3)c2c1.Cl` was tested, and the Inhibition (Plasmodium falciparum [1]) was 100%, the Inhibition (Plasmodium falciparum [2]) was 99% and the Inhibition (HepG2) was 24%.
`Cc1[nH]c(C)c(-c2ccc(OCc3cccc(C(F)(F)F)c3)nc2)c(=O)c1Br` was tested, and the Inhibition (Plasmodium falciparum [1]) was 99%, the Inhibition (Plasmodium falciparum [2]) was 97% and the Inhibition (HepG2) was 37%.
`CCN(CC)CCn1c(=N)n(CC(O)c2ccc(Cl)c(Cl)c2)c2ccccc21.Cl` (centres undefined) was tested, and the Inhibition (Plasmodium falciparum [1]) was 99%, the Inhibition (Plasmodium falciparum [2]) was 88% and the Inhibition (HepG2) was 35%.
`CN1CCN(c2ccnc3ccc(NC(=O)Nc4ccc(-c5ccncc5)c(C(F)(F)F)c4)cc23)CC1` gave an Inhibition (Plasmodium falciparum [1]) of 99%, an Inhibition (Plasmodium falciparum [2]) of 99% and an Inhibition (HepG2) of 12%.
In the case of `COc1ccc(CC(=O)NC(CCCN2CCC(c3ccccc3)CC2)c2ccc(Cl)c(Cl)c2)cc1OC` (centres undefined), the Inhibition (Plasmodium falciparum [1]) is reported as 82%, the Inhibition (Plasmodium falciparum [2]) is reported as 57% and the Inhibition (HepG2) is reported as 28%.
For `COc1ccc2ccccc2c1C=NN=c1cc[nH]c2ccc(F)cc12`, the Inhibition (Plasmodium falciparum [1]) was 87%, the Inhibition (Plasmodium falciparum [2]) was 10% and the Inhibition (HepG2) was 11%.
`O=C(NCCN1CCCc2ccccc21)C1CCN(c2nc(-c3ccc(Cl)cc3)no2)CC1` was tested, and the Inhibition (Plasmodium falciparum [1]) was 86%, the Inhibition (Plasmodium falciparum [2]) was 62% and the Inhibition (HepG2) was 11%.
For `O=C(N[C@H]1CCN(Cc2ccc(OCCN3CCCC3)c(Cl)c2)C1)c1ccc(Cl)c(Cl)c1.O=C(O)C(F)(F)F`, the Inhibition (Plasmodium falciparum [1]) was 100%, the Inhibition (Plasmodium falciparum [2]) was 46% and the Inhibition (HepG2) was 68%.
With `O=C(Cc1cccc(Cl)c1)Nc1cccc(-c2c[nH]c3nc(Nc4cccc(OCc5ccccc5)c4)ncc23)c1.O=C(O)C(F)(F)F` the Inhibition (Plasmodium falciparum [1]) was 100%, the Inhibition (Plasmodium falciparum [2]) was 56% and the Inhibition (HepG2) was 0%.
`CN1CCN(Cc2ccc(-c3ccc4c(Nc5ccc(F)cc5Cl)ccnc4c3)o2)CC1` was tested, and the Inhibition (Plasmodium falciparum [1]) was 100%, the Inhibition (Plasmodium falciparum [2]) was 100% and the Inhibition (HepG2) was 8%.
`CN(CCCNc1ccc(C(=O)Nc2ccc(C(F)(F)F)cc2)cc1[N+](=O)[O-])Cc1ccccc1` gave an Inhibition (Plasmodium falciparum [1]) of 100%, an Inhibition (Plasmodium falciparum [2]) of 48% and an Inhibition (HepG2) of 25%.
`CCc1cn2c3c(cc(C(=O)N[C@@H](Cc4ccccc4)[C@H](O)CN[C@@H](C)CC)cc13)N(C)S(=O)(=O)CC2.O=CO` was tested, and the Inhibition (Plasmodium falciparum [1]) was 99%, the Inhibition (Plasmodium falciparum [2]) was 98% and the Inhibition (HepG2) was 2%.
In the case of `O=C(O)C(F)(F)F.O=S(=O)(NCCN1CCCC1)c1cccc(-c2ccccc2CNC2Cc3ccccc3C2)c1`, the Inhibition (Plasmodium falciparum [1]) is reported as 99%, the Inhibition (Plasmodium falciparum [2]) is reported as 76% and the Inhibition (HepG2) is reported as 35%.
